Source: PubChem BioAssay AID1347075 (National Center for Advancing Translational Sciences (NCATS), 2019)
Among all 400,000 compounds or so, about 5,500 (1.4%) were called active. Where a call stands in place of a potency, no number is given. Inconclusive results (about 9%) are left out. This is one part of a sample in which actives are shown more often than they occur. Calls come from the whole dose curve; as a rule, active = well fitted cell-killing curve with a large enough effect; inconclusive = small, poorly fitted or top-dose-only effect, or effect the other way; inactive = flat fitted curve, though single readings scatter.

experiment: qHTS assay for MDR1-selective chemotherapeutics: Primary screen using the parental adenocarcinoma cell KB-3-1; conditions: KB-3-1 viability, CellTiter-Glo ATP luminescence, 72 h; series mostly up to 46.1 µM; note: nearly all actives have a fitted effect of over 60% in size
Outline: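 Using CellTiter-Glo luminescence, growth of non-resistant KB-3-1 adenocarcinoma cells is assessed 72 h after pin-tool compound addition at 37 °C. Normalized responses across the concentration series yield fitted curves.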
Potency is the fitted concentration of half-maximal effect.

Row | SMILES | Potency
1 | CC(O)(c1cccc(F)c1)c1nc(-c2ccc3c(c2)OCO3)cs1 (centres undefined) | inactive
2 | Cc1ccc(O)c(/C=N/NC(=O)COc2ccc3c(C)cc(=O)oc3c2)c1 | 18.4 µM (active)
3 | COc1ccc(C)cc1NC(=O)CCS(=O)(=O)c1cccc2nonc12 | inactive
4 | COc1ccccc1OCc1ccc(C(=O)NC(C)c2ccccc2)o1 (centres undefined) | inactive
5 | COC(=O)c1ccc(S(=O)(=O)N2CCc3ccccc3C2)cc1 | inactive
6 | COc1ccc2ncc3c(-c4ccc(C)c(C)c4)nn(CC(=O)NC4CCCC4)c3c2c1 | inactive
7 | CCOc1ccc(N(CC)C(=O)c2cc3c(=O)oc4ccccc4c3s2)cc1 | inactive
8 | CC(C)CC(=O)NCC(c1ccc2c(c1)OCO2)N1CCN(c2ccc(F)cc2)CC1 (centres undefined) | inactive
9 | CSc1oc(-c2cccs2)nc1S(=O)(=O)c1ccc(Br)cc1 | inactive
10 | CCCOC(=O)c1[nH]c2c(c1C)C(=O)CC(c1cccs1)C2 (centres undefined) | 0.651 µM (active)
11 | CCC(=C/c1sc2ccc3ccccc3c2[n+]1C)/C=C1\Sc2ccc3ccccc3c2N1C | 9.2 µM (active)
12 | COc1ccc(-n2c(SCC(=O)Nc3ccc(Cl)c(C)c3)nc3n[nH]c(C)c3c2=N)cc1 | inactive
13 | COc1ccc(O)c(/C=N/N=C/c2cccc([N+](=O)[O-])c2)c1 | inactive
14 | CSc1nn(Cc2cccc(C)c2)c(N)c1S(=O)(=O)c1ccccc1 | inactive
15 | CC(=O)c1c(C)[nH]c(C(=O)COc2ccc3c(C)cc(=O)oc3c2)c1C | 14.6 µM (active)
16 | COC(=O)c1ccccc1S(=O)(=O)Nc1ccc(OC)cc1 | inactive
17 | O=C(COc1ccccc1F)Nc1ccc(C(=O)OCc2cc(=O)n3nc(C4CC4)sc3n2)cc1 | inactive
18 | COc1cc(CNCCSc2nnnn2C)ccc1OCc1c(F)cccc1Cl | 18.4 µM (active)
19 | O=C1CCCc2c1[nH]c1ccc(Br)cc21 | 0.651 µM (active)
20 | Cc1cccc(N2CCN(c3ccc(C(=O)O)cc3NC(=O)c3ccccc3F)CC2C)c1 (centres undefined) | inactive
21 | NS(=O)(=O)c1ccc(CNC(=O)c2cccc(S(=O)(=O)N3CCc4ccccc43)c2)cc1 | inactive
22 | O=[N+]([O-])c1ccc(/C=C/c2ccc3cccnc3c2)cc1 | inactive
23 | COc1cccc(NC(=O)Cn2c(=O)cc(C)c3c(C)nn(-c4cccc(F)c4)c32)c1 | inactive
24 | Fc1ccccc1Cc1ccc(Cl)nn1 | inactive

Row | SMILES | Potency
25 | Cc1oc2c(c1C(=O)Nc1ccc(F)c(F)c1)C1=NCCN1C=N2 | inactive
26 | COc1cc(OC)cc(C(=O)N[C@H](C(=O)OCC(=O)NC(C)c2ccccc2)C(C)C)c1 (some centres undefined) | inactive
27 | Cn1c(=O)c2c(nc(Oc3ccc(C#N)cc3)n2Cc2ccc(Cl)cc2Cl)n(C)c1=O | inactive
28 | COc1ccc(C)cc1-n1c(-c2ccc(C)cc2)cc2c1CC(C)(C)CC2=O | inactive
29 | CCOC(=O)c1ccc(NC(=O)Cn2c(=O)cc(C)c3c(C)nn(-c4cccc(F)c4)c32)cc1 | inactive
30 | CC(Nc1ccc(-c2nc(-c3ccco3)no2)cc1[N+](=O)[O-])c1ccccc1 (centres undefined) | inactive
31 | O=C(c1cnn2c1NC(=C1CC1)C=C2C(F)F)N1CCc2ccccc2C1 | inactive
32 | O=C(Nc1ccc2c(c1)OCO2)c1cc(-c2cccc(Cl)c2)on1 | inactive
33 | COCCN(Cc1ccco1)C(=O)Cn1ncc2c([nH]c3ccccc32)c1=O | inactive
34 | COc1cccc(-c2cc(NC(C)=O)c3ncc(-c4cccc(C(C)=O)c4)n3c2)c1 | inactive
35 | CCN(CC)S(=O)(=O)c1ccc(N2CCOCC2)c(NC(=O)c2ccc(=O)n(C)n2)c1 | inactive
36 | O=c1cc(COc2cccc(C(F)(F)F)c2)nc2sc3c(n12)CCCC3 | inactive
37 | CCc1ccc(NC(=O)CN2CCSc3ccc(S(=O)(=O)N4CCCC4)cc32)cc1 | 16.4 µM (active)
38 | CCc1cc2c(NC(Cc3ccccc3)C(=O)O)ncnc2s1 (centres undefined) | inactive
39 | Cn1nc(-c2ccccc2)c(-c2nc(-c3ccc(Cl)cc3)no2)c1Cl | inactive
40 | COCCn1nnnc1C(c1cc2ccc(OC)cc2[nH]c1=O)N1CCc2ccccc2C1 (centres undefined) | inactive
41 | Cc1nn(CC(=O)O)c(=O)c2cc3cc(F)ccc3n12 | inactive
42 | Cc1cccc(CC(=O)N2CC(=O)Nc3ccc(F)cc3C2c2ccccc2)c1 (centres undefined) | inactive
43 | Cn1c(=O)c2c(nc(NCCc3ccccc3)n2Cc2ccccc2Br)n(C)c1=O | inactive
44 | CCC1CN(S(=O)(=O)c2cc(-c3cc(C)no3)ccc2C)c2cc(C)ccc2O1 (centres undefined) | inactive
45 | CCn1c(/C=C/Nc2ccccc2)[n+](CC)c2ccc(C(=O)OCC(F)(F)F)cc21 | 18.4 µM (active)
46 | O=C(Nc1ccc(-c2nc3ccccc3[nH]2)cc1)c1ccncc1 | inactive
47 | COc1ccc(CN2C(=O)C(NC(=O)c3cccc(C)c3)(C(F)(F)F)N=C2c2ccccc2)cc1 (centres undefined) | inactive
48 | COc1ccccc1NC(=O)c1sc2nc(C)c(C(=O)Nc3ccc(Cl)cc3)c(-c3ccc(Br)cc3)c2c1N | inactive

Row | SMILES | Potency
49 | COc1ccc(C(C)=O)cc1CSc1nc2nc(C)cc(C)n2n1 | inactive
50 | Cc1ccc(Cl)cc1NC(=O)CCS(=O)(=O)c1ccc(Br)s1 | inactive
51 | COC(=O)c1ccccc1NC(=O)c1cc(-c2ccccc2O)no1 | inactive
52 | Cc1ccc(NC(=O)COC(=O)C2CC2)cc1S(=O)(=O)N1CCOCC1 | inactive
53 | CCS(=O)(=O)N1CCc2cc(C(=O)N3CCN(c4ccccc4OC)CC3)ccc21 | 14.6 µM (active)
54 | CC(=O)c1cccc(Nc2ccc3cc(S(=O)(=O)N4CCC(C)CC4)ccc3n2)c1 | inactive
55 | COc1cc(NC(=O)CN2CCN(S(=O)(=O)c3ccc(Br)cc3)CC2)cc(OC)c1 | inactive
56 | S=c1[nH]nc(-c2ccco2)n1/N=C/c1ccc(Br)s1 | inactive
57 | N#Cc1c(-c2cccs2)nc(SCC(=O)c2ccc(Br)cc2)[nH]c1=O | inactive
58 | CCOC(=O)c1c(-c2ccc(OC)cc2)oc2ccc(OCc3ccc(C(=O)OC)cc3)cc12 | inactive
59 | Cc1cccc(C)c1NC(=O)CCS(=O)(=O)c1cccc2nsnc12 | inactive
60 | O=C(Nc1ncc([N+](=O)[O-])s1)C1COc2ccccc2O1 (centres undefined) | 16.4 µM (active)
61 | CCn1c(=O)c(=O)n(CC)c2cc(S(=O)(=O)N3CCc4ccccc43)ccc21 | 20.6 µM (active)
62 | CC(OC(=O)/C=C/c1ccccc1)C(=O)NC1CCCCC1C (centres undefined) | inactive
63 | Fc1ccccc1Oc1ncnc2c1oc1ccccc12 | inactive
64 | CCOC(=O)c1ccccc1NC(=O)CCc1c(C)nc2c(c1C)c(=O)n(C)c(=O)n2C | inactive
65 | CCOC(=O)c1ccc(-c2ccc(/C=C(\C#N)C(=O)Nc3ccc(C)cc3)o2)cc1 | inactive
66 | O=C(CCc1ccccc1)NCc1ccc2c(c1)CCN2C(=O)c1ccccc1 | inactive
67 | CC(=O)Nc1ccc(Nc2c3ccccc3nc3ccccc23)cc1 | 4.61 µM (active)
68 | CCn1c2c(c(=O)n3ncc(C(=O)N4CCN(c5ccccc5)CC4)c13)CN(Cc1ccc(OC)cc1)CC2 | inactive
69 | C/C(=N\N)c1c(-c2ccccc2)c2cc(Br)ccc2[nH]c1=O | inactive
70 | CCc1ccc(NC(=O)Cn2c(=O)n(CCC(=O)NCc3ccc4c(c3)OCO4)c(=O)c3ccccc32)cc1 | inactive
71 | Cc1ccc(-c2cc(C(=O)N/N=C/C=C/c3ccccc3)n[nH]2)o1 | inactive
72 | O=C(c1ccc(Oc2ccc(Cl)cc2)c([N+](=O)[O-])c1)N1CCCC1 | inactive

Row | SMILES | Potency
73 | Cn1nc(-c2ccccc2)c(CO)c1Sc1ccccc1 | inactive
74 | Cc1ccc(N(C)C(=O)C2CCN(S(=O)(=O)c3ccc4c(c3)CCCN4C(=O)C3CCC3)CC2)cc1 | inactive
75 | Cc1c(Nc2cc(N3CCCC(C)C3)c3nonc3c2[N+](=O)[O-])c(=O)n(-c2ccccc2)n1C (centres undefined) | inactive
76 | COc1ccc(CNc2nc(-c3ccc(Cl)cc3)cc(C(F)(F)F)n2)cc1 | inactive
77 | CCOC(=O)c1ccc(NC(=O)c2ncn(-c3ccccc3)n2)cc1 | inactive
78 | COc1cccc(-c2cnc3c(NC(C)=O)cc(-c4cccc(NC(C)=O)c4)cn23)c1 | inactive
79 | Nc1c(C(=O)NCc2ccccc2)nnn1Cc1cccc(Cl)c1 | 20.6 µM (active)
80 | CC(=O)c1ccc(NC(=O)C2CCN(S(=O)(=O)c3c(C)noc3/C=C/c3ccc(C)cc3)CC2)cc1 | inactive
81 | CCCCC(=O)NC(c1ccc(OC)c(OC)c1)c1ccc2cccnc2c1O (centres undefined) | 5.8 µM (active)
82 | Cc1cccc(C(=O)Nc2ccc(-c3nc4ccccc4s3)c(C)c2)c1 | inactive
83 | Cc1oc2ccc(O)c(CN3CCOCC3)c2c1C(=O)Nc1cccc(Cl)c1C | inactive
84 | COc1ccc(Nc2cc(Sc3ccc(OC)cc3)ncn2)cc1 | inactive
85 | COc1ccccc1/C=N\Nc1cc(C)nc(-n2nc(C)cc2C)n1 | 7.31 µM (active)
86 | COc1ccc(CNC(=O)C2=Cc3cccc(OC)c3OC2)cc1OC | inactive
87 | CCOc1ccccc1NC(=S)N1CCN(c2cccc(C)c2C)CC1 | inactive
88 | O=C(CSCc1cccs1)N1CCCC1 | inactive
89 | Cc1ccc(C(=O)COC(=O)C(Cc2c[nH]c3ccccc23)NC(=O)c2ccc(Br)cc2)cc1 (centres undefined) | inactive
90 | CC1(C(=O)NS(=O)(=O)c2ccccc2)CCN1C(=O)C/C=C/c1ccccc1 (centres undefined) | inactive
91 | Cc1cccc(C(=O)NCCc2nc3ccccc3n2Cc2ccccc2Cl)c1 | inactive
92 | O=C(Cn1nnc(-c2ccc3c(c2)OCO3)n1)NCc1ccco1 | inactive
93 | N#Cc1ccc(-c2cccs2)nc1SCc1ccc(Br)cc1 | inactive
94 | Cc1cc(C(=O)CSc2nc(N)cc(=O)[nH]2)c(C)n1-c1cccc(F)c1 | 5.8 µM (active)
